PubChem BioAssay
Activity calls are given as the source filed them.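 Rule for the calls, unless noted: active = NADPH fluorescence slope more negative than the mean of all samples by about 3 SD, 99.7% confidence; inactive = the rest.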

Key:
[1] = inhibitors of TNFa-induced NFkB p65 translocation, primary screen, imaging, HUVEC, MLSMR starter and 10KST1 sets (AID 438;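 active = inhibition above 20% together with a positive visual image hit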;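 note: compound added about 3h40 before a 20 min TNFalpha stimulation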;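 for inhibition: signal is the nuclear over cytoplasmic p65 intensity ratio per well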); conditions: HUVEC TNFa-induced p65 nuclear translocation; cell count: measured here: nuclei count (cytotoxicity indicator), at 2.08 µM; inhibition: at 2 µM, stronger effect = higher value, 0% TNFa-plus-vehicle, 100% no-TNFa wells
[2] = reduction of polyQ htt aggregates in cells – imaging, exon1htt(103Q)mCFP cells, high-content imaging, primary screen (AID 483;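 active = visual image review flags a hit and inhibition of aggregation exceeds 20%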;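 note: compound exposure lasted 3 days before fixation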;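 for nuclei count: percent of the per-plate median nuclei count of sample wells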); conditions: exon1htt(103Q)mCFP cell line, aggregate imaging, at 2 µM; inhibition of aggregation: stronger effect = higher value; nuclei count: measured here: cell count, toxicity
[3] = endothelial E-selectin expression blockers – imaging, HUVEC, immunofluorescence, MLSMR starter and 10KST1 sets, primary screen (AID 487;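 active = visually confirmed hit in the image check and inhibition above 20%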;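 for inhibition: signal is fraction of cell area covered by stained E-selectin grains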;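 for nuclei count: 100% = median nuclei count of all wells on the same plate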); conditions: HUVEC TNFalpha-induced E-selectin immunofluorescence imaging, at 2 µM; inhibition: stronger effect = higher value; nuclei count: measured here: cell number, toxicity
[4] = target: Voltage-gated potassium channel subunit beta-2 (Rattus norvegicus) (UniProt P62483); assay: inhibitors of rat Kvbeta2 reductase activity – biochemical, NADPH fluorescence, primary screen (AID 622;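 active = fluorescence slope higher than the sample average by over 3 SD, cut at about -0.22 in these data, passing the limit was not always enough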;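 note: slope of raw intensity against log time taken from 70 to 1610 s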); conditions: recombinant KvBeta, 4-cyanobenzaldehyde reduction, at 10 µM, stronger effect = higher value
Chain of Voltage-gated potassium channel subunit beta-2 (Rattus norvegicus) (P62483 whole entry, looked up): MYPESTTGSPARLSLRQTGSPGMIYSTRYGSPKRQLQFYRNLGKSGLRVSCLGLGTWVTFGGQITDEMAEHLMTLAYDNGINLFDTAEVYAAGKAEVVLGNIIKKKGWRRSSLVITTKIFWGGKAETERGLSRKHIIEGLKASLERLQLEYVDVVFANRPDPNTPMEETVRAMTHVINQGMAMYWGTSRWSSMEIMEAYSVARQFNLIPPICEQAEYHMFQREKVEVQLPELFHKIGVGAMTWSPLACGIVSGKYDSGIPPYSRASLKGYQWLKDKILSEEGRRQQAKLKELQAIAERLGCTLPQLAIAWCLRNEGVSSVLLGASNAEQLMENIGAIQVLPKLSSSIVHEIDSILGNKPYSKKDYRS

[5] = target: Voltage-gated potassium channel subunit beta-2 (Rattus norvegicus) (UniProt P62483); assay: enhancers of rat Kvbeta2 NADPH turnover – biochemical, NADPH fluorescence, primary screen (AID 623); conditions: Recombinant KvBeta, NADPH fluorescence decrease slope, 10 min; at 10 µM; stronger effect = lower value;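 note: fluorescence intensity change per second fitted from 20 to 320 s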
[6] = target: Alpha-2C adrenergic receptor (Homo sapiens) (UniProt P18825); assay: compounds altering alpha2C-coupled GIRK flux – cell-based, HEK293 alpha2C/GIRK1/2, thallium flux, primary screen (AID 624;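 active = fluorescence slope after compound addition differing from the mean of all screened samples at 99.7% confidence, in either direction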;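 note: slope of fluorescence ratio to pre-addition baseline per second over 15 to 24 s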); conditions: thallium flux BTC fluorescence, at 10 µM, actives lie on both sides
Chain of Alpha-2C adrenergic receptor (Homo sapiens) (P18825 whole entry, looked up): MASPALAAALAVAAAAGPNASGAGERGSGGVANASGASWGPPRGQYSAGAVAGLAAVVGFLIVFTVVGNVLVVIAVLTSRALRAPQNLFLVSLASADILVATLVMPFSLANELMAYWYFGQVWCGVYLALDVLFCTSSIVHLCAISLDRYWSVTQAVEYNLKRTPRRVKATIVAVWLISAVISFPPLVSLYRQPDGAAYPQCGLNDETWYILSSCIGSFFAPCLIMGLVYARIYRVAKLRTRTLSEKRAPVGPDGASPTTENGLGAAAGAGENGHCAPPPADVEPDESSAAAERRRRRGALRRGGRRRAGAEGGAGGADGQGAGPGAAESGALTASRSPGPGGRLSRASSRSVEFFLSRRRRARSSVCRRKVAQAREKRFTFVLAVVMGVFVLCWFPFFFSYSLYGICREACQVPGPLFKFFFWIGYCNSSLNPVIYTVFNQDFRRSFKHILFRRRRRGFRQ

[7] = blockers of RIG-like receptor reporter activation – cell-based, Sendai virus stimulus, luciferase, 10K MLSCN set, TLR/RLR signaling modifier project, primary screen (AID 602276;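 active = inhibition at or above 50% at 10 µM; inactive = inhibition below 50%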;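 note: firefly luciferase from ISG56 promoter only with Renilla not read in this screen; 0% = Sendai virus plus DMSO and 100% = medium plus DMSO without virus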); conditions: HEK293 RL24 IRF3 luciferase reporter, at 10 µM, stronger effect = higher value
[8] = TLR3 IRF3 reporter activation blockers – cell-based, poly I:C stimulus, luciferase, 10K MLSCN set, primary screen (AID 602277;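 active = inhibition of the reporter signal at or above 50%; inactive = inhibition below 50%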); conditions: HEK293-TLR3 RL24 IRF3 luciferase reporter, at 10 µM, stronger effect = higher value

SMILES | cell count [1] | inhibition [1] | inhibition of aggregation [2] | nuclei count [2] [%] | inhibition [3] | nuclei count [3] [%] | fluorescence slope [4] | NADPH fluorescence slope [5] | slope [6] | inhibition [7] | inhibition [8]
Cc1oc2cc3c(C(=O)OCCN(C)C)c(C)oc3cc2c1C(=O)OCCN(C)C | 445 | -6% (inactive) | -22.9% (inactive) | 95.2 | -44.7% (inactive) | 92.4 | -0.412 (inactive) | -3.3e-05 (inactive) | 0.00351 (inactive) | 48.3% (inactive) | 99.1% (active)
CCc1c(C)c2c(C)nn(-c3ccccc3)c2[nH]c1=O | 292 | -0.8% (inactive) | 21.9% (inactive) | 94.5 | -49.1% (inactive) | 123 | -0.409 (inactive) | -0.000123 (inactive) | 0.00678 (inactive) | 6.95% (inactive) | -0.265% (inactive)
CS(=O)(=O)N1CCCC(C(=O)N2CCOCC2)C1 (stereo not drawn) | 683 | 1.2% (inactive) | 9.8% (inactive) | 92 | -142% (inactive) | 116 | -0.566 (inactive) | 6.2e-06 (inactive) | 0.00664 (inactive) | 11.5% (inactive) | 3.97% (inactive)
COc1ccc(C2CC(=O)C(C=NCCCN3CCOCC3)=C(O)C2)cc1 (stereo not drawn) | 392 | -4.9% (inactive) | 14% (inactive) | 80.7 | 3% (inactive) | 87.7 | -0.351 (inactive) | -1.5e-05 (inactive) | 0.00635 (inactive) | 14.7% (inactive) | 32.7% (inactive)
COC(=O)c1ccccc1NC1c2ccccc2C(=O)N1c1cccnc1 (stereo not drawn) | 725 | -6.7% (inactive) | -10.5% (inactive) | 100 | -26.4% (inactive) | 112 | -0.53 (inactive) | -4.7e-05 (inactive) | 0.00566 (inactive) | 5.35% (inactive) | 16.8% (inactive)
CCC(C)(C)NC(=O)C(c1ccco1)N(C(=O)Cn1nnc2ccccc21)c1ccc2c(c1)OCO2 (stereo not drawn) | 497 | -25% (inactive) | 14.5% (inactive) | 86 | -10.4% (inactive) | 102 | -0.522 (inactive) | -2e-05 (inactive) | 0.00407 (inactive) | 14.6% (inactive) | 21% (inactive)
Cc1ccc2oc(C(=O)Nc3c(C)n(C)n(-c4ccccc4)c3=O)c(C)c2c1 | 776 | -5% (inactive) | -1.5% (inactive) | 109 | -37.6% (inactive) | 108 | -0.616 (inactive) | -2.7e-05 (inactive) | 0.00692 (inactive) | -5.27% (inactive) | 7.35% (inactive)
CCOC(=O)C1CCN(C(=O)COc2ccc(Cl)cc2Cl)CC1 | 705 | -5.1% (inactive) | 8% (inactive) | 103 | 4.3% (inactive) | 104 | -0.613 (inactive) | -1.6e-05 (inactive) | 0.00593 (inactive) | 3.61% (inactive) | 14.2% (inactive)
COc1ccc(-c2nnc(-c3cccs3)o2)cc1OC | 384 | -0.2% (inactive) | 6.2% (inactive) | 99 | 67.8% (active) | 94.7 | -0.343 (inactive) | 3e-05 (inactive) | 0.00689 (inactive) | -76.7% (inactive) | -170% (inactive)
CC(=O)Nc1ccc(NS(=O)(=O)C(F)(F)F)cc1 | 417 | 2% (inactive) | 8% (inactive) | 104 | -96% (inactive) | 127 | -0.353 (inactive) | -0.000109 (inactive) | 0.00651 (inactive) | 3.92% (inactive) | 21.1% (inactive)
COC(=O)C1CCN(C(=O)c2sc3nc(-c4ccc(F)cc4)cn3c2C)CC1 | 654 | -6.1% (inactive) | -14.7% (inactive) | 105 | -65.8% (inactive) | 120 | -0.487 (inactive) | -4.6e-05 (inactive) | 0.00421 (inactive) | 10.2% (inactive) | 3.27% (inactive)
Cc1ccc(C)c(NC(=O)CSc2nnc(-c3ccccc3)o2)c1 | 613 | -6% (inactive) | 18.9% (inactive) | 89.2 | -45.1% (inactive) | 104 | -0.543 (inactive) | 8.3e-06 (inactive) | 0.00712 (inactive) | 10% (inactive) | 29.3% (inactive)
NCCN1CCN(CCN)CC1 | 728 | -10% (inactive) | -4.6% (inactive) | 116 | -23.9% (inactive) | 132 | -0.436 (inactive) | -1.1e-05 (inactive) | 0.00707 (inactive) | 12.2% (inactive) | 18.8% (inactive)
O=C1CN(c2nc3ccccc3n3cnnc23)CC(=O)N1CCc1ccccc1 | 662 | 10% (inactive) | -13% (inactive) | 112 | -66% (inactive) | 116 | -0.588 (inactive) | -6.3e-05 (inactive) | 0.00474 (inactive) | 6.8% (inactive) | 9.78% (inactive)
O=C(NCC1CCCO1)c1cccc(N2CCCC2=O)c1 (stereo not drawn) | 458 | -18.6% (inactive) | -1.3% (inactive) | 88.8 | -32.7% (inactive) | 115 | -0.376 (inactive) | 2.3e-06 (inactive) | 0.0057 (inactive) | 10.8% (inactive) | 4.03% (inactive)
Cn1nc(C(=O)NC2CCCCCC2)ccc1=O | 348 | -4.6% (inactive) | 14% (inactive) | 105 | -2.2% (inactive) | 121 | -0.608 (inactive) | -2.1e-05 (inactive) | 0.00579 (inactive) | 9.51% (inactive) | 11.7% (inactive)
Cc1ccc(-n2c(Cn3cnc4ccccc43)nnc2SCC(=O)O)cc1 | 610 | -9.8% (inactive) | -19.4% (inactive) | 108 | -26.2% (inactive) | 110 | -0.437 (inactive) | 1.2e-06 (inactive) | 0.00571 (inactive) | 15.2% (inactive) | 21.8% (inactive)
CCc1nnc(NC(=O)CN2CCN(c3ccccc3OC)CC2)s1 | 287 | 6.2% (inactive) | -10% (inactive) | 102 | 3.6% (inactive) | 97.4 | -0.616 (inactive) | -2e-05 (inactive) | 0.00643 (inactive) | 7.27% (inactive) | 27.9% (inactive)
COc1ccc(S(=O)(=O)N2Cc3ccccc3CC2C(=O)Nc2ccc(O)cc2)cc1OC (stereo not drawn) | 772 | -2.9% (inactive) | -7.4% (inactive) | 119 | -42.8% (inactive) | 114 | -0.556 (inactive) | -6e-05 (inactive) | 0.0071 (inactive) | 8.15% (inactive) | 29.5% (inactive)
Cn1c(=O)c2c(nc(SCCOc3ccc4ccc(=O)oc4c3)n2C)n(C)c1=O | 581 | 3.3% (inactive) | 7.2% (inactive) | 107 | -34.8% (inactive) | 95.1 | -0.53 (inactive) | -3.8e-05 (inactive) | 0.00534 (inactive) | 5.44% (inactive) | 23.8% (inactive)
CCOC(=O)c1nnn(CC(=O)Nc2cccc(F)c2)c1C(=O)OCC | 581 | -7.9% (inactive) | 8.9% (inactive) | 124 | -41.8% (inactive) | 112 | -0.6 (inactive) | -1.1e-05 (inactive) | 0.00821 (inactive) | 3.63% (inactive) | 12.6% (inactive)
CC(C)(NC(=O)N1CCCC1)c1cccc(C(C)(C)NC(=O)N2CCCC2)c1 | 366 | -1.8% (inactive) | 34.8% (active) | 92.3 | 21.6% (inactive) | 83.8 | -0.381 (inactive) | 3e-05 (inactive) | 0.00445 (inactive) | 11.4% (inactive) | 30.1% (inactive)
O=C(CN1C(=O)CSC1=O)N1CCc2ccccc2C1 | 324 | 4.8% (inactive) | 14% (inactive) | 101 | 0.8% (inactive) | 107 | -0.423 (inactive) | -5.1e-05 (inactive) | 0.00367 (inactive) | 6.34% (inactive) | 31% (inactive)
CCc1nc(SCC(=O)NCc2ccco2)c2c3c(sc2n1)CCCC3 | 586 | -2.1% (inactive) | 14.8% (inactive) | 85.9 | -21.9% (inactive) | 116 | -0.466 (inactive) | -1.1e-05 (inactive) | 0.00647 (inactive) | 15.3% (inactive) | 20.6% (inactive)
COc1cc2c(cc1OC)-c1nnc(C)n1C1(CCCC1)C2 | 849 | 2.9% (inactive) | -14.8% (inactive) | 132 | -70.9% (inactive) | 120 | -0.606 (inactive) | 3.2e-05 (inactive) | 0.00696 (inactive) | 10.3% (inactive) | 1.68% (inactive)
Cc1cc(=O)n2nc(N3CCC(C(=O)N4CCN(Cc5ccccc5)CC4)CC3)sc2n1 | 450 | -1% (inactive) | -0.2% (inactive) | 113 | -31.7% (inactive) | 103 | -0.329 (inactive) | -5.5e-05 (inactive) | 0.00533 (inactive) | 7.85% (inactive) | 3.68% (inactive)
O=C(c1ccc2c(c1)OCCO2)C1CCN(C(=O)c2ccc(F)cc2)CC1 | 326 | -10% (inactive) | -12% (inactive) | 110 | -77.5% (inactive) | 126 | -0.514 (inactive) | -4.4e-05 (inactive) | 0.00672 (inactive) | 7.11% (inactive) | -2.46% (inactive)
CCc1nc2scc(-c3ccccc3)c2c(=O)n1N | 414 | 10.9% (inactive) | 0% (inactive) | 98.5 | -361% (inactive) | 142 | -0.437 (inactive) | 6.4e-05 (inactive) | 0.00592 (inactive) | -8.38% (inactive) | -30.6% (inactive)
